Screening data from PubChem.
Most compounds without a hit are left out; they make up all but 32% or so of the library.
CYP2C19 activ: human CYP2C19 activators, primary screen, biochemical, luminescence | recombinant CYP2C19, luciferin-H EGE luminescence; stronger effect = higher value; 0 = fully inhibited enzyme, 1 = untreated enzyme | activation factor at 5 µM | 96,000 tested, under 10 active | AID 1025, 2008;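 active means activation factor of at least 2 at 5 µM in the primary screen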
PostGolgi yeast: phenotypic screen on post-Golgi transport, primary screen. 98,000 compounds, 0.9% hits. AID 739, 2007. post-Golgi transport phenotypic cell assay. inhibition, % at 10 µM;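 further: yeast cells grown in 1536-well plates; yeast grown about 18 h at 30C before absorbance read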
CYP2C9 act: human CYP2C9 activators, primary screen, biochemical, luminescence. Cytochrome P450 2C9 (Homo sapiens), P11712. recombinant CYP2C9, luciferin-H conversion; stronger effect = higher value; factor 1 = untreated enzyme, 0 = blocked. activation factor at 5 µM. 96,000 compounds, 1.4% hits. AID 1024, 2008;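 active means activation factor of 2 or more for CYP2C9 at a 5 µM dose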
Target sequence (P11712 whole entry, looked up): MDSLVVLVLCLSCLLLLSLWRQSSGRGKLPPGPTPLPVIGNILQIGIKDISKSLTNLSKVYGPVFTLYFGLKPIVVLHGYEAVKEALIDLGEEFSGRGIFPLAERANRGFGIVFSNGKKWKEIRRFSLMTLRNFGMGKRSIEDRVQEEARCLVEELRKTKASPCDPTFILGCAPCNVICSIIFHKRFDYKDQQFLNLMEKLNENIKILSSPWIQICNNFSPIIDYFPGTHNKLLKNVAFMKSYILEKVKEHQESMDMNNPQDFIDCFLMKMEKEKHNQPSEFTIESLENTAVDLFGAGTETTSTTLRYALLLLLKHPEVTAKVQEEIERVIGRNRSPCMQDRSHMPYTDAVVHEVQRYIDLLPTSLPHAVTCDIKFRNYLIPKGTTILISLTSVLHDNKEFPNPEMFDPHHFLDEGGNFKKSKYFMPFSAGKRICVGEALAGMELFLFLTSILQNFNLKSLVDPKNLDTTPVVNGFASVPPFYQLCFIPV
CYP2C9 inh: blockers of cytochrome P450 2C9 activity – biochemical, luminescence, ADME assay, primary screen | P11712 | inhibition, % at 5 µM | 96,000 compounds, 20% hits | AID 777, 2007 | CYP2C9 Supersomes, luciferin-H conversion;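 active means blocking of liver enzyme CYP2C9 beyond about 50% at 5 µM, limit read from the data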
PostGolgi ctrl: growth inhibition of yeast control strain, primary screen, counter-screen for post-Golgi transport modulator project; 98,000 compounds, 5% hits; inhibition, % at 10 µM; efflux-deficient yeast background strain, growth absorbance A615, 16 h
CYP2C19 inh: blockers of cytochrome P450 2C19 activity – biochemical, luminescence, ADME assay, primary screen. AID 778, 2007. P33261. CYP2C19 Supersomes, luciferin-H EGE luminescence, 30 min. inhibition, % at 5 µM. 96,000 compounds, 21% hits;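 active means CYP2C19 inhibition above a set limit at 5 µM in the primary screen, cut at about 50% in these data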
Each line names hits and unclear results; the compound was inactive in the other large screens. Unless noted, no stated cut-off is given here; in the data, active means inhibition above about 30%; inactive means the rest.

COc1ccccc1NC(=O)CSc1ncn(-c2ccccc2)n1	CYP2C19 inh 75.9
C=CCSC1=C(C#N)C2(CCCCC2)C(C#N)C(=O)N1 (stereo not given)	CYP2C9 inh 83.2, CYP2C19 inh 58.3
COc1ccc(S(=O)(=O)N(CCc2ccccc2)CC(=O)NCCCO)cc1	CYP2C19 inh 51.1
Cc1ccccc1CNC(=O)c1ccccc1C	CYP2C19 inh 54.2
CC(C)OC(=O)Cn1c(=O)oc2ccccc21	none
O=C(CN1C(=O)c2cccc3cccc1c23)NCc1ccccn1	CYP2C9 act 2.8
CCn1c(=O)cc(SCC(=O)NCCCN2CCN(c3ccc(F)cc3)CC2)c2ccccc21	none
CCc1ccc(NC(=O)CSc2nnc(-c3ccccn3)n2C)cc1	CYP2C9 inh 72.1, CYP2C19 inh 67.2
Cc1nn(CC(=O)NCc2cccc3ccccc23)c(=O)c2ccccc12	CYP2C9 act 2.2
Cc1ccnc(SCCn2c(N3CCN(Cc4ccccc4)CC3)nc3c2c(=O)[nH]c(=O)n3C)n1	CYP2C9 inh 77.5, CYP2C19 inh 83.0
COc1ccc(S(=O)(=O)N2CC3C4C=CC(C4)C3C2)cc1 (stereo not given)	PostGolgi ctrl 47, CYP2C19 inh 58
Cc1cccc2cc(CN(CCCO)C(=O)Nc3ccc(Cl)cc3)c(=O)[nH]c12	none (no result: CYP2C19 activ, CYP2C9 act, CYP2C9 inh, CYP2C19 inh)
CC(C)NC(=O)/C(=C/c1ccco1)c1ccccc1	none
Cc1nn(-c2ccccc2)c(C)c1/C=N/NC(=O)c1cc(C23CC4CC(CC(C4)C2)C3)[nH]n1	CYP2C9 inh 53, PostGolgi ctrl 60
CC(=O)c1cccc(N(C(=O)c2ccccn2)C(C(=O)NC2CCCCC2)c2cccs2)c1 (stereo not given)	none
Cc1ccc(OCCNC(=O)c2ccco2)cc1C	none
COc1cccc(-c2cc3nc(-c4ccccc4)cc(N4CCC5(CC4)OCCO5)n3n2)c1	CYP2C9 inh 55
COc1cccc(OCCCN2CCN(S(=O)(=O)c3ccc(NC(C)=O)cc3)CC2)c1	CYP2C9 inh 80, CYP2C19 inh 86
C=CCn1c(COc2cccc(C)c2)nnc1SCC(=O)NC(=O)NCc1ccco1	none
COC(=O)C(CC(C)C)NC(=O)C(N)Cc1ccccc1 (stereo not given)	none
Cc1cccc2cc(=O)[nH]c(C)c12	none
CCOC(=O)c1cnc(SC)nc1Oc1cccc(NC(=O)c2ccc(Cl)cc2)c1	none
OC(CN1CCN(c2ccccn2)CC1)Cn1c2ccccc2c2ccccc21 (stereo not given)	CYP2C9 inh 54, CYP2C19 inh 57
O=C(Cn1nnc(-c2ccccc2Cl)n1)NCc1ccc2c(c1)OCO2	CYP2C9 inh 93.5
COc1cccc(C(C#N)N2CCOCC2)c1 (stereo not given)	CYP2C19 inh 77.7
CCCCNC1=C(Br)C(=O)CC(C)(C)C1	CYP2C19 inh 82
Cc1ccc(C)c(NC(=S)N2CCC(c3nc4ccccc4s3)CC2)c1	none
COc1ccc(CCNC(=O)Cn2c(-c3nonc3N)nc3ccccc32)cc1OC	CYP2C19 inh 89.1
COc1ccc(C)cc1S(=O)(=O)N1CCCC(C(=O)NCC2CCCO2)C1 (stereo not given)	none
CC(OC(=O)CCCN1C(=O)c2ccccc2C1=O)C(=O)Nc1ncc(Cl)cc1Cl (stereo not given)	none
CCn1c(SCC(=O)Nc2ccccc2C(=O)OC)nc2c1c(=O)n(C)c(=O)n2C	none (no result: PostGolgi yeast, PostGolgi ctrl)
O=C(c1cccs1)N(Cc1nc2sc3c(c2c(=O)[nH]1)CCCC3)C1CCCC1	CYP2C9 inh 70
Cc1noc(C)c1C(=O)N1CCN(CCc2ccccc2)CC1	none
COc1ccc(CN(C)c2ncnc(N)n2)cc1	CYP2C19 inh 78
C=CCn1cnc2scc(-c3ccc(C)cc3)c2c1=O	CYP2C9 inh 65, CYP2C19 inh 92
COC(=O)c1ccccc1NC(=O)c1cccc(NC(=O)CSCc2ccccc2)c1C	none
C=CCn1c(=O)c2ccccc2n2c(SCc3c(C(=O)OCC)oc4ccccc34)nnc12	CYP2C9 inh 60, CYP2C19 inh 59 (no result: PostGolgi yeast, PostGolgi ctrl)
Cc1cc(C(=O)CSc2nnc(-c3ccco3)o2)c(C)n1-c1ccc2c(c1)OCCO2	none
CC1CCN(C(=O)c2cc3ccccc3o2)CC1	CYP2C19 inh 86.0
Cc1sc2ncnc(SCC(=O)NC(=O)NCc3ccco3)c2c1C	none (no result: PostGolgi yeast, PostGolgi ctrl)
COc1ccc(N2CCN(C(CNS(=O)(=O)c3cc(F)ccc3F)c3cccnc3)CC2)cc1 (stereo not given)	CYP2C9 inh 57, CYP2C19 inh 74
CCc1cc(C(=O)Cc2cnn(-c3ccccc3)c2)c(O)cc1O	CYP2C19 inh 55
CCn1c(CNc2ccc(Cl)cc2)nnc1SCC(=O)NCc1ccccc1	CYP2C9 inh 55, CYP2C19 inh 67
Cc1cc2cc(CNC(=O)c3ccc4c(c3)OCO4)ccc2[nH]1	none (no result: PostGolgi yeast, PostGolgi ctrl)
ONC(=Nc1ccccc1)C(=Nc1ccccc1)NO	none
O=C(CSCc1ccccc1)NNC(=S)Nc1cccc(Cl)c1Cl	CYP2C9 inh 86.7, PostGolgi ctrl 31.4
COc1ccccc1CNS(=O)(=O)c1cccc(S(=O)(=O)N2CCOCC2)c1	none
N#Cc1c(C(F)(F)F)cc(-c2ccccc2)[nH]c1=O	CYP2C9 inh 57.8
COc1ccc(C(=O)C(CO)Oc2ccccc2OC)cc1OC (stereo not given)	none
COC(=O)Nc1ccc(C)c2nsnc12	none
CCOC(=O)CSC1=C(C#N)C(c2ccc(Cl)cc2)C(C(=O)OC)C(=O)N1 (stereo not given)	none
CCOC(=O)c1c(C)oc2c1c(C=NC1CCS(=O)(=O)C1)c(O)c1ccccc12 (stereo not given)	none
CC(=O)c1ccccc1NS(=O)(=O)c1c(C)nn(-c2ccccc2)c1C	CYP2C9 inh 51, CYP2C19 inh 99
Cc1ccc(S(=O)(=O)/N=C2\C(=O)c3ccccc3C([O-])=C2n2cc[n+](CCC(C)C)c2)cc1	CYP2C9 inh 52.6
CCC(C)NC(=O)C1CCCN(S(=O)(=O)c2ccc(-n3cnnn3)cc2)C1 (stereo not given)	none
COc1ccc(S(=O)(=O)N2CCCCCC2)cc1N(C)S(=O)(=O)c1ccc(Cl)cc1	none
CCN1CCN(c2cc(C(C)(C)C)nc3c(-c4ccccc4)c(C)nn23)CC1	PostGolgi ctrl 76
Cc1nc2c(=O)n(C)c(=O)[nH]c2n1Cc1ccccc1	none
